High-throughput results (PubChem BioAssay)
Cycloheximide cs: counter-screen hit for Shiga toxin inhibitors, cycloheximide; cell reporter, cycloheximide protein synthesis inhibition counterscreen; max response, %; hit rate 12% among 300,000; AID 2314; in the data active means max response mostly above about 13%, no sharp cut-off; inactive means mostly below about 14%; further: read at 38.3 µM for the half of the compounds with a filed dose; 0% is about no effect
Pf growth 96h: P. falciparum growth inhibition at 96 hours; P. falciparum luciferase reporter growth, 96 h; Potency, µM (titrated, usually from 28.7 µM), inactives show top-dose activity change, negative = inhibition, most hits filed as inhibitors; hit rate 6.9% among 320,000; AID 504834; further: potency means the concentration at half of the fitted maximal effect; on the % scale 0 is the no-effect control and ±100 the full control effect
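Compounds incubated with erythrocytes infected by luciferase-expressing P. falciparum (2% hematocrit, 0.05% parasitemia final) for 96 hours, 37 C in 5% CO2. Growth inhibition scored as decreased luciferase luminescence.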
AMA1 RON2 block: disrupts binding of P. falciparum AMA1 to RON2; AlphaScreen AMA1-biotinylated RON2 peptide binding; Potency, µM (top dose mostly 58.2 µM), for inactives: at the highest dose activity change, negative = inhibition, actives largely listed as inhibitors; hit rate 0.2% among 360,000;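 further: potency means the concentration at half of the fitted maximal effect; 0% = vehicle wells and -100% = peptide control; nearly all actives have a fitted effect of over 45% in size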
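AMA1 (3D7) with his tag at 25 nM final met compounds first, then biotinylated RON2 peptide at 25 nM; detection used donor plus acceptor beads, 10 µg/mL apiece, read by AlphaScreen after 30 min at room temperature.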
Pf growth 48h: P. falciparum growth inhibition at 48 hours (one generation); P. falciparum luciferase growth in erythrocytes, 48 h; Potency, µM (series often up to 28.7 µM), without a hit: at the top dose activity change, negative = inhibition, usual class: inhibitors; hit rate 5.9% among 310,000; further: potency means the concentration at half of the fitted maximal effect; on the % scale 0 is the no-effect control and ±100 the full control effect
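Luciferase-expressing parasites in RBCs, 2% Hct / 0.1% parasitemia final; RPMI 1640 + 0.5% Albumax; 37 C, 5% CO2, one generation; luminescence read-out, lower signal = inhibition.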
Shiga toxin inh: Shiga toxin inhibition; Vero cells, Shiga toxin protein synthesis inhibition reporter; inhibition, % at 38.7 µM; hit rate 9.2% among 290,000; in the data active means inhibition mostly above about 28%, no sharp cut-off; inactive means mostly below about 43%; further: 0% is about no effect
HCV inh: inhibitors of hepatitis C virus infection | Huh7.5.1 HCVcc-Cre infection, luciferase reporter, 44 h | AID 651820 | hit rate 3.4% among 340,000 | Potency, µM (series often up to 41.8 µM), without a hit: top-dose activity change, negative = inhibition, usual class: inhibitors; further: potency means the concentration at half of the fitted maximal effect; on the % scale 0 is the no-effect control and ±100 the full control effect
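Antiviral activity was scored by luciferase reporter output from cells infected with HCVcc-Cre (~0.5 moi) in presence of compound, 44 h infection period, cells seeded 1,000/well 4 h prior.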
* = called active by the depositor; ? = inconclusive; nt = not tested or not shown; + = active, no number; [ ] = dose if it differs, or a comment. An excerpt weighted towards active compounds, which were near 21% of everything screened. Unless noted, the call rests on the fitted dose curve; in most records, active means well fitted curve in the direction sought with a large enough effect; inconclusive means small, poorly fitted or top-dose-only effect, or another doubt; inactive means no such curve, though single readings can be large; an effect the other way counts as inactive or inconclusive.

SMILES	Cycloheximide cs	Pf growth 96h	AMA1 RON2 block	Pf growth 48h	Shiga toxin inh	HCV inh
Cn1cccc1Cc1nnc(SCC(=O)N2CCN(c3ccccc3)CC2)n1-c1ccc(F)cc1	-1.8	1.47µM*	-4.6%	?	-1.2	7.3%
COc1ccccc1CN(C)CC(=O)Nc1cccc2ccccc12	-3.0	0.2%	12.7%	-7.1%	-4.2	-0.9%
COc1ccc(CNc2nc3ccccc3n2C(C)C)cc1	1.0	?	-7.2%	-23.2%	2.1	-0.5%
CCC(C)[C@H](NC(=O)[C@@H]1Cc2ccccc2CN1)C(=O)Nc1ccc2c(c1)OCO2 (stereo partly specified)	29.7*	?	24.0%	?	38.5*	4.7%
COc1ccc(N2CCN(CCC(=O)c3ccc4ccccc4c3)CC2)cc1	-1.3	17.0%	-24.2%	-6.4%	-4.3	-0.4%
CC(=O)COc1nc2c(c(-c3ccco3)c1C#N)CCc1ccccc1-2	18.9	11.7µM*	-28.0%	11.7µM*	25.0	11.2µM*
CC(=O)Nc1cc(-c2ccccc2CN(C)C)cn2c(-c3ccc(C(C)=O)cc3)cnc12	nt	nt	-7.1%	nt	nt	nt
O=C(CC(Nc1ccc(F)cc1)C(=O)O)c1ccccc1 (stereo unspecified)	37.1*	nt	-0.5%	203.9%	41.1*	0.7%
O=C(c1ccc(Oc2ccccc2)cc1)C1CCCN(C(=O)c2cnccn2)C1 (stereo unspecified)	-2.0	-22.4%	-8.3%	-9.5%	24.6	-24.1%
COc1ccc2c(C)cc(SCC(=O)NC3CCCC3)nc2c1	nt	nt	32.2%	nt	nt	-15.0%
O=C(NC1CCCCCCC1)c1ccc(F)c(S(=O)(=O)N2CCOCC2)c1	nt	?	6.9%	?	nt	?
CCc1c(C)sc(NC(=S)Nc2cccnc2)c1C(=O)OC	-1.8	10.3%	75.4%	28.4%	21.9*	?
c1cc2c3c(cccc3c1)NC1(CCC3(CC1)Nc1cccc4cccc(c14)N3)N2	-2.0	6.57µM*	?	9.28µM*	2.6	?
O=C(COCCOCC(=O)N(c1ccccn1)C1CCCCC1)N(c1ccccn1)C1CCCCC1	-3.5	3.3%	4.1%	-24.4%	-2.3	7.0%
CC(=O)Nc1ccc(OC(=O)c2ccco2)cc1	2.7	?	-5.2%	21.9%	10.0	32.1%
CCC(C)C(=O)Nc1nc(C)c(-c2csc(Nc3ccc(Cl)cc3)n2)s1 (stereo unspecified)	1.2	9.28µM*	35.4%	13.1µM*	-11.0	-25.1%
COc1ccc(C2=NN(C(=O)c3cccs3)C(c3ccccc3O)C2)cc1 (stereo unspecified)	26.2*	?	1.0%	10.4µM*	87.2	?
Cc1c(O)nc2sc3ccccc3n2c1=O	-2.0	29.3%	nt	15.4%	5.8	nt
Cc1ccc(C)c(OCCCC(=O)Nc2nccs2)c1	3.9	?	-7.6%	?	41.1	12.6µM*
CCc1nnc(NC(=O)c2cc(Cl)ccn2)s1	40.9*	5.86µM*	-77.3%	?	77.4*	-16.0%
Cc1ccc(-c2cc(C(=O)Nc3cc(C)ccc3O)no2)cc1	12.0	-25.1%	11.3%	486.7%	20.1	12.8%
NC(=O)C1CCCN(C(=O)c2ccc3c(c2)NC(=O)CS3)C1 (stereo unspecified)	nt	?	-2.8%	?	nt	21.3%
Cc1cccc(CN2CCN(C(=O)CCl)CC2)c1	5.2	0.0738µM*	26.8%	1.17µM*	-13.2	?
CC(Sc1nc2ccccc2s1)C(=O)NCc1ccc2c(c1)OCO2 (stereo unspecified)	20.2*	17.0%	-11.4%	34.4%	+	3.7%
CCCNC(=O)C1(C)CCN(C(=O)COc2ccc(C(C)(C)C)cc2)C1 (stereo unspecified)	nt	nt	3.6%	nt	nt	nt
CCOc1ccc2nc(SC3CC(=O)N(c4cccc(OC)c4)C3=O)sc2c1 (stereo unspecified)	-2.0	?	59.4%	48.7%	-13.6	20.2%
O=C(NC(=S)Nc1ccc(CN2CCCCC2)cc1)c1ccco1	10.6	-15.9%	4.8%	-3.0%	32.3	9.6%
CC(C)(CNC(=O)/C=C/c1ccc(F)cc1)CNC(=O)/C=C/c1ccc(F)cc1	14.8	?	-3.0%	-20.0%	33.8	-23.1%
CSc1nc(N(CCO)CCO)c2sc3nc(-c4ccco4)c4c(c3c2n1)CCC4	8.7	-0.2%	11.2µM*	?	-8.1	6.31µM*
